Compound activity deposited in PubChem BioAssay by National Center for Advancing Translational Sciences (NCATS).
Shown are actives, neighbours in structure and some others; about 7.5% of the full set was active somewhere.
Rab9 prom act = activates the Rab9 promoter | Huh7 Rab9 promoter-luciferase reporter, luminescence, 24 h | Potency, µM (doses to about 9.22 µM), for inactives: at the top dose activation, negative = inhibition, usual class: activators | actives 2.8% (n = 320,000) | AID 485297; further: % of control where 0% means no effect; nearly all actives have a fitted effect of over 60% in size
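Quantitative HTS format; Huh7 Rab9-luciferase reporter cells (1500/well) receive compound 2 h post-plating, incubate 24 h at 37 °C, then get luciferase reagent for 10 min before luminescence reading.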
FLuc modulator = firefly luciferase modulation, counter-screen for miR-21 project. P08659. purified FLuc, Km substrates, luminescence inhibition. Potency, µM (titrated, usually from 57.5 µM), inactives show top-dose activity change, negative = inhibition, most hits filed as inhibitors. actives 6.9% (n = 360,000). AID 588342;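 further: plate controls were vehicle for no effect and reference inhibitor for full effect; nearly all actives have a fitted effect of over 55% in size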
Target sequence (P08659 whole entry, looked up): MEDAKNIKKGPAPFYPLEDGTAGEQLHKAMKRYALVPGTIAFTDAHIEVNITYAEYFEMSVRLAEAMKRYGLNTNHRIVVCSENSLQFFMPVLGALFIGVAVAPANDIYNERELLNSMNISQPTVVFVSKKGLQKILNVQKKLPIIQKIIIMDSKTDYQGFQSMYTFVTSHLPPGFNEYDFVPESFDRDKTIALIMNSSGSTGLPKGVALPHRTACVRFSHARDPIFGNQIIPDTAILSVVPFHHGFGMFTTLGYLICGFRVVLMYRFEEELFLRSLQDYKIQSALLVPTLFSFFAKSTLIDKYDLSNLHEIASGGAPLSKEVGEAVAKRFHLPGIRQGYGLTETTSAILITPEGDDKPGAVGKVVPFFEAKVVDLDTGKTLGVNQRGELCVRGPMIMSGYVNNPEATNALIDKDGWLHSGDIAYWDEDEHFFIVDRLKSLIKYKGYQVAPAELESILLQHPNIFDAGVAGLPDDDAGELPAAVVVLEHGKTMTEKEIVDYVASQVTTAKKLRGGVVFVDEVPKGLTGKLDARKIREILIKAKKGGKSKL
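Purified P. pyralis luciferase, 10 nM final, with Km-level 10 uM D-luciferin and 10 uM ATP in 50 mM Tris acetate pH 7.5, 10 mM Mg acetate, 0.01% Tween-20, 0.05% BSA; 6-point qHTS titration about 60 µM downward; luminescence read.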
Luc counter = counter-screen: inhibitors of Kinase-Glo firefly luciferase | Kinase-Glo luciferase, ATP luminescence, 8 min | Potency, µM (titrated, usually from 38.3 µM), for inactives: at the top dose activity change, negative = inhibition, usual class: inhibitors | actives 0.28% (n = 200,000) | Q27757; further: on the % scale 0 is the no-effect control and ±100 the full control effect; nearly all actives have a fitted effect of over 60% in size
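Kinase-Glo luciferase light output from ATP and luciferin was measured with 10 uM ATP, within the enzyme's linear range. Buffer: 50 mM imidazole pH 7.2, 50 mM KCl, 7 mM MgCl2, 0.01% Tween 20, 0.05% BSA; luminescence read after 8 min at ambient temperature.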
ELG1 genotox = genotoxicity induction in ELG1-luciferase HEK293T cells | HEK293T ELG1-luciferase reporter, luminescence, 16 h | Potency, µM (top dose mostly 46 µM), without a hit: at the top dose activity change, positive = activation, hits mostly activators | actives 1.3% (n = 330,000); further: % of control where 0% means no effect; nearly all actives have a fitted effect of over 60% in size
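Genotoxic stress is detected as increased luminescence from luciferase-tagged ELG1 in HEK293T cells, measured with ONE-Glo after a 16 hr treatment at 37 °C.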
SMN2 splice up = increases expression of the SMN2 splice variant | HEK293 SMN2-luciferase splicing reporter, luminescence, 30-36 h | Potency, µM (highest dose often 46.1 µM), inactives show top-dose activity change, positive = activation, most hits filed as activators | actives 2.8% (n = 210,000) | AID 1458; further: % of control where 0% means no effect; nearly all actives have a fitted effect of over 55% in size
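HEK293 cells carry an SMN2 […]–luciferase reporter in which exon 7 inclusion puts luciferase in frame. Cells were plated 10-12 h before compound addition, then incubated 30-36 h at 37C. ONE-Glo luminescence was read; sodium butyrate at 4.5 mM final served as control.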
NPC1 promoter act = activates the NPC1 promoter. Huh7 NPC1 promoter luciferase reporter, 24 h. Potency, µM (series often up to 9.22 µM), without a hit: at the top dose activation, most hits filed as activators. actives 2.4% (n = 320,000); further: % of control where 0% means no effect; nearly all actives have a fitted effect of over 60% in size
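Stable NPC1-promoter luciferase Huh7 line; cpd (DMSO) 24 h, 37 °C, 5% CO2; Amplite luciferase reagent 10 min RT; luminescence readout. qHTS format.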
An asterisk follows results filed as active; [ ] = dose if it differs, or a comment. The call rests on the fitted dose curve; in most records, active means well fitted curve in the direction sought with a large enough effect; inconclusive means small, poorly fitted or top-dose-only effect, or another doubt; inactive means no such curve, though single readings can be large; an effect the other way counts as inactive or inconclusive. Potency means the concentration at half of the fitted maximal effect.

Cc1ccc(N/N=C(\C#N)C(=N)N2CCOCC2)cc1 was read as Rab9 prom act inconclusive, FLuc modulator inconclusive, Luc counter 1%, ELG1 genotox inconclusive, SMN2 splice up inconclusive and NPC1 promoter act inconclusive.
O=C(Nc1ccc(NC(=O)c2cc3ccccc3o2)cc1)c1ccc2c(c1)OCCO2 was read as Rab9 prom act -13%, FLuc modulator -2%, Luc counter 2%, ELG1 genotox 10%, SMN2 splice up -33% and NPC1 promoter act -13%.
CC(C)CC(=O)Nc1cccc(-c2csc(-c3ccccc3)n2)c1 was read as Rab9 prom act 15%, FLuc modulator inconclusive, Luc counter 0%, ELG1 genotox -2%, SMN2 splice up inconclusive and NPC1 promoter act 0%.
For COc1ccc(N2CCN(C(=O)CSc3nc4ccccc4nc3Cc3ccc(Cl)cc3)CC2)cc1 the results were FLuc modulator -8%.
`COc1cccc(/C=C/C(=O)Nc2ccc(OC)nc2)c1` gave Rab9 prom act 25%, FLuc modulator 11µM*, Luc counter -4%, ELG1 genotox 6%, SMN2 splice up 1%[1.84 µM] and NPC1 promoter act 27%.
O=C(c1ccc(Cl)cc1)n1nc(-c2ccco2)nc1NCc1cccs1 was read as FLuc modulator 3% and SMN2 splice up 21%.
For CC(=O)N1CC=CC1(CC(C)C)C(=O)NCC1CC1 (stereo not drawn) the results were Luc counter -1% and SMN2 splice up inconclusive.
Cc1ccc(NC(=O)CN2C(=O)c3ccccc3Sc3ccc(C(=O)N4CCOCC4)cc32)cc1F was read as FLuc modulator -4%.
`Cc1cccc(CNc2ncnc3ccc(-c4ccc(C(=O)N(C)C)cc4)cc23)c1` gave Luc counter -5% and SMN2 splice up 3%.
`COc1cccc(/C=C/C(=O)c2ccc(C)c([N+](=O)[O-])c2)c1` gave Rab9 prom act -4%, FLuc modulator inconclusive, Luc counter 0%, ELG1 genotox 7%, SMN2 splice up 119% and NPC1 promoter act -1%.
Screening Cc1cc(C)c2c(N)c(C(=O)c3ccccc3)sc2n1 returned Rab9 prom act -3%, FLuc modulator inconclusive, ELG1 genotox -1% and NPC1 promoter act -2%.
COC(=O)C1CCN(C(=O)CSc2nc3ccc(OC)cc3[nH]2)CC1 was read as Rab9 prom act -2%, FLuc modulator 0%, Luc counter -1%, ELG1 genotox 5%, SMN2 splice up 11% and NPC1 promoter act 15%.
CCOC(=O)c1nnc(-c2ccc(C)cc2)nc1N1CCSCC1 was read as Rab9 prom act 10%, FLuc modulator 13µM*, Luc counter -5%, ELG1 genotox 10%, SMN2 splice up 4% and NPC1 promoter act 1%.
For CC(C)Oc1ccc(C2c3c(oc4ccccc4c3=O)C(=O)N2CCCN2CCOCC2)cc1 (stereo not drawn) the results were Rab9 prom act 14%, FLuc modulator 1%, Luc counter 1%, ELG1 genotox 21µM* and NPC1 promoter act 4%.
`Cc1ccc(-c2ccc(=O)n(CC(=O)Nc3ccc(C)cc3Cl)n2)cc1` gave FLuc modulator 5% and SMN2 splice up 5%.
Cc1ccc(-n2nc(C(=O)N3CCN(c4ccccc4F)CC3)c3c4ccccc4n(C)c3c2=O)cc1 was read as FLuc modulator -1% and SMN2 splice up -7%.
Cc1cccc(-c2c3c(=O)n(C)c(=O)n(C)c3c3cnc4ccccc4n23)c1 was read as FLuc modulator 4% and SMN2 splice up 9%.
CC(C)Oc1cccc(C(=O)NC2=NCCS2)c1 was read as Rab9 prom act 4µM*, FLuc modulator 19µM*, Luc counter 1%, ELG1 genotox -17%, SMN2 splice up 5µM* and NPC1 promoter act 3.2µM*.
Screening COc1ccc(OCCSc2ncnc3nc[nH]c23)cc1 returned Rab9 prom act inconclusive, FLuc modulator 17µM*, Luc counter 2%, ELG1 genotox inconclusive, SMN2 splice up -18% and NPC1 promoter act inconclusive.
`O=C(NCCc1ccc(Cl)cc1)c1ccc2c(c1)OCO2` gave Rab9 prom act 1.8µM*, FLuc modulator 12µM*, ELG1 genotox inconclusive and NPC1 promoter act 1.8µM*.
Screening CCN(CC)c1ccc(C(=O)N2CCc3c([nH]c4ccccc34)C2c2ccc(F)cc2)cc1 (stereo not drawn) returned FLuc modulator -1%.
For Cc1ccc(/C(N)=N/OC(=O)/C=C/c2ccccc2)cc1 the results were Rab9 prom act 12%, FLuc modulator 24µM*, Luc counter -5%, ELG1 genotox 13%, SMN2 splice up -6% and NPC1 promoter act 0%.
CCN(Cc1ccccc1)C(=O)c1cc2ccc3cccnc3c2[nH]1 was read as FLuc modulator 9.5µM*.
O=C(N/N=C/C1CC2CCC1C2)c1c[nH]c2ccccc12 (stereo not drawn) was read as Rab9 prom act -4%, FLuc modulator 4.8µM*, Luc counter -3%, ELG1 genotox -1% and NPC1 promoter act 0%.
CN(C)S(=O)(=O)c1ccc2nc(NC(=O)c3cccs3)sc2c1 was read as Rab9 prom act 0.89µM*, FLuc modulator 1.2µM*, Luc counter -1%, ELG1 genotox 2.3µM*, SMN2 splice up 11µM* and NPC1 promoter act 1.4µM*.
Screening O=C(COc1ccc(Cl)cc1Cl)Nc1ccc(C(=O)OC2CCCCC2)cc1 returned FLuc modulator -11% and SMN2 splice up 1%.
For CCCCOc1ccc(-c2nnc(-c3ccncc3)o2)cc1 the results were Rab9 prom act 4µM*, FLuc modulator 12µM*, ELG1 genotox inconclusive and NPC1 promoter act inconclusive.
For COc1ccc(/C(C)=N/Nc2nc3ccccc3nc2C)cc1 the results were Rab9 prom act 6%, FLuc modulator 2.7µM*, ELG1 genotox 7% and NPC1 promoter act 4%.
`O=C(Nc1ccccc1OCc1cc(=O)n2ccccc2n1)c1ccccc1F` gave FLuc modulator -1%.
